About 79,000 compounds went through this panel and 15% of them were active in at least one assay; those are over-represented in the sample as a whole. Active and inactive are the calls of the source. No stated cut-off is given here; in the data, active means growth inhibition above about 70%; inactive means the rest.
Test: NCI Yeast Anticancer Drug Screen. Data for the mlh1 rad18 strain (AID 175)
Conditions: S. cerevisiae mlh1 rad18 strain growth inhibition; at 50.0 µM; stronger effect = higher value
Procedure, shortened: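 Compound-treated yeast growth, normalised to vehicle controls. Strain bears defined DNA repair mutations.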

SMILES	growth inhibition
CCCCCCCCc1ccc2c3ccccc3c3ccccc3c2c1	58.9% (inactive)
O=C1C(=O)c2ccc(Br)cc2C(O)=C1C(c1ccccc1)c1ccccc1	32.5% (inactive)
CN(C)Cc1ccc2[nH]c3c(c2c1)CCCC3	65.1% (inactive)
COc1ccc(NC(=O)Nc2ccc(Cl)cc2)nn1	-3.9% (inactive)
CO/N=C/c1cc(NC(=S)c2ccoc2C)ccc1Cl	91.2% (active)
O=C(Sc1c(-c2ccccc2)c(=O)n(-c2ccccc2)c(=S)n1-c1ccccc1)c1cccs1	77.6% (active)
O=C1/C(=C/c2ccc(F)cc2)CNC/C1=C\c1ccc(F)cc1	85.5% (active)
O=c1cc2cccccc-2cc1O	86.3% (active)
Oc1c(Br)cc(Br)cc1-c1ccccc1	99.3% (active)
C(=[CH]/[Sn]([c]1ccccc1)([c]1ccccc1)[c]1ccccc1)/c1ccccc1	94.1% (active)
CCCCCCCCCN1CCNC1=S	49.5% (inactive)
O=C1C/C(=C\c2ccccc2)C(=O)c2ccccc2N1	60.5% (inactive)
CN(C)C(=O)Nc1ccc(Cc2ccc(NC(=O)N(C)C)cc2)cc1	-0.15% (inactive)
C=C1CC(C)(COc2ccc3c(C)c(Cl)c(=O)oc3c2)OC1=O (stereo not given)	58.6% (inactive)
CC[C@@]1(OP(=O)(O)O)C(=O)OCc2c1cc1n(c2=O)Cc2cc3ccccc3nc2-1	74.2% (active)
O=S(=O)(Sc1ccccc1)C(c1ccccc1)c1ccccc1	6.85% (inactive)
CCOC(=O)c1c(N)sc2c1CCCCC2	61.1% (inactive)
CCCCCCCCCCCCCCNCCN	88.5% (active)
CCCN(CCC)CCNc1ccc(C)c2sc3ccccc3c(=O)c12	99.5% (active)
CC1CC2(C)ON=C(c3ccccc3)N2c2ccccc2S1 (stereo not given)	83.7% (active)

SMILES	growth inhibition
COc1ccc(N=NN2CCCC2)cc1	91.2% (active)
S=C(Nc1ccccc1)NC1CC2C=CC1CC2 (stereo not given)	13.2% (inactive)
C=CCOC(=O)C(O)C(CC)CCCCC (stereo not given)	-3.3% (inactive)
NC(=O)c1ccccc1C(=O)O	5.9% (inactive)
CS(=O)(=O)c1cc(=O)c2ccccc2s1	97.8% (active)
O=C([O][Sb]([O]C(=O)C(Cl)(Cl)Cl)([c]1ccccc1)([c]1ccccc1)[c]1ccccc1)C(Cl)(Cl)Cl	66.7% (inactive)
CCCCCCCCCCCCCCCCCCOP(=O)([O-])OCC[N+](C)(C)C	91.6% (active)
Nc1ccc(SCCCc2c(N)nc(N)nc2N)cc1	82.2% (active)
O=C1C=CC(=O)c2c1cc1ccccc1c2O	30.6% (inactive)
CCN(CC)CC(O)CNc1ccc(NCC(O)CCl)c2c1C(=O)c1ccccc1C2=O (stereo not given)	19.1% (inactive)
N#Cc1c(N)nc2c(N=Nc3ccccc3)c(N)nn2c1Nc1ccccc1	76.1% (active)
CC(O)c1c2ccccc2cc2ccccc12 (stereo not given)	78.8% (active)
Cc1ccccc1NC(=O)C1C(=O)N(c2ccccc2C)C(=O)/C1=N/O (stereo not given)	3.65% (inactive)
O=Cc1ccc(-c2nccc3c2[nH]c2ccccc23)o1	-1.45% (inactive)
C=CC(C)(CCC=C(C)C)OC(=O)Nc1ccccc1 (stereo not given)	-4.25% (inactive)
Oc1ccc(-c2nnc(-c3ccc(Cl)cc3Cl)o2)cc1	51.8% (inactive)
C/C=C1\CC(C)(CC)C(C#N)(C#N)C(N)=C1C#N (stereo not given)	-28.7% (inactive)
Cc1nc(-c2ccccc2)nc2c1nc(C(C)C)n2Nc1ccccc1	78.5% (active)
Cc1csc2c1C(=O)c1ccsc1C2=O	91.1% (active)
COc1cc(Nc2ccc(Oc3ccc(O)cc3)cc2)c2ncccc2c1	76% (active)

— PubChem BioAssay (NCI)
